# In PubChem BioAssay AID431 (Sanford-Burnham Center for Chemical Genomics, 2006):
# The campaign covered roughly 63,000 compounds. About 1,100 (1.7%) were called active.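 Rule for the calls: active = compounds whose percent cytotoxicity in the single-dose primary screen, scaled between solvent and toxic-drug controls, exceeds 50; inactive = the rest.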 For the sample, actives were picked, then their nearest neighbours and some compounds at random. Entries with a potency or affinity are not part of this list.
# Assay: cytotoxicity in KRAS-transformed pancreatic duct cells, primary screen, cell-based, fluorescence, HTS (AID 431);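 note: 0% = DMSO solvent wells and 100% = doxorubicin-treated wells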
# Conditions: HPDE-C7K KRASV12 cells, Alamar Blue viability, 48 h; at 10 µM; hits give high values
row,SMILES,cytotoxicity
1,COc1ccc(OC)c(NC(=O)CC(NCCC2=CCCCC2)C(=O)O)c1 (configuration not stated),-16.9% (inactive)
2,Cn1c(Sc2nc3ccccc3n2C)nc2ccccc21,21.7% (inactive)
3,Cc1[nH]c2ccc(-c3nnc(SCC(=O)c4ccc(F)cc4)o3)cc2c1C,-0.1% (inactive)
4,CCc1nc(N2CCCC2)c(C#N)c2c1CCCC2,-11.1% (inactive)
5,N#CC1=C(SCC(=O)c2ccccc2)NC2=C(C(=O)CCC2)C1c1ccco1 (configuration not stated),41.2% (inactive)
6,O=C(Cn1nnc(-c2cc(Cl)ccc2-n2cnnn2)n1)N1CCCc2ccccc21,-0.5% (inactive)
7,Fc1ccc(C2=Nn3c(nnc3-c3n[nH]c4c3CCC4)SC2)cc1,1.2% (inactive)
8,Cc1ccc2[nH]c3c(c2c1)CN(C(=O)CN1CCN(c2ccccc2)CC1)CC3,24.5% (inactive)
9,Cc1ccc(Nc2nc(CSc3nnnn3-c3ccccc3)cs2)cc1,39.8% (inactive)
10,Cc1ccc2nc(NCCO)nc(-c3ccccc3)c2c1,16.3% (inactive)
11,Cc1cccc(NC(=O)CSc2nnc(-c3ccccc3)n2N)c1,1% (inactive)
12,CC(C)(O)c1cc(=O)sc2nc3ccccc3n12,-10.2% (inactive)
13,Fc1ccc(-c2nnc(SCc3ncc(-c4ccccc4)o3)n2CC2CCCO2)cc1 (configuration not stated),-17.5% (inactive)
14,CCc1cc(-c2[nH]ncc2-c2ccc3c(c2)OCO3)c(O)cc1O,64.9% (active)
15,COc1ccc(/C(O)=C2/C(=O)C(=O)N(CCCC(=O)O)C2c2ccc(OC)c(OC)c2)cc1 (configuration not stated),-0.6% (inactive)
16,COc1ccc(CCNc2c(C)c(C)nc3ncnn23)cc1,33.4% (inactive)
17,CCOc1ccccc1NC(=O)C1CCCN(S(=O)(=O)c2cccc3cccnc23)C1 (configuration not stated),26.1% (inactive)
18,CC(C)OCCCNC(=O)CN1CCN(Cc2ccccc2Cl)C1=O,-6.4% (inactive)
19,O=C(Nc1ccccc1)NC1(C(=O)NCCCN2CCOCC2)CCCCC1,0.6% (inactive)
20,COc1ccc(OC)c(NS(=O)(=O)c2ccc3c(c2)CCC(=O)N3)c1,3.2% (inactive)
21,O=C(COc1ccc(F)c(Cl)c1)c1ccc[nH]1,-3.1% (inactive)
22,O=C(Nc1cccnc1N1CCOCC1)c1ccco1,-0.2% (inactive)
23,Cc1cc(/C=N\O)c(C)n1-c1ccncc1,3.4% (inactive)
24,COc1cc(C2Nc3cccc4cccc(c34)N2)cc(OC)c1OC(C)=O,83.6% (active)
25,NC(=O)CSc1nnc(CNc2ccc(F)cc2)n1CC1CCCO1 (configuration not stated),-7.7% (inactive)
26,COc1cccc(-c2nnc(NC(=O)c3ccccc3Br)o2)c1,24.6% (inactive)

row,SMILES,cytotoxicity
1,O=C(O)CCC(=O)Nc1ccc(C(=O)OC2CCCCC2)cc1,-16.9% (inactive)
2,COc1ccc(C2C(C#N)=C(SC)NC3=C2C(=O)CC(C)(C)C3)cc1 (configuration not stated),-1.7% (inactive)
3,COc1ccc(CC(=O)N2CCNC2=O)cc1,-17.1% (inactive)
4,COc1ccccc1-c1cn(S(=O)(=O)c2ccc(F)cc2)nc1N,2% (inactive)
5,O=C(NC1CCCCC1)N1CCCCCCC1,-4.9% (inactive)
6,CC(C)CC(=O)Nc1ccc(-c2cn3ccsc3n2)cc1,56.7% (active)
7,O=C(Nc1ccc2c(c1)OCCO2)c1ccc(Br)c(S(=O)(=O)N2CCOCC2)c1,-7.9% (inactive)
8,CCn1c(SCC(=O)Nc2ccc(S(=O)(=O)Nc3ccccn3)cc2)nnc1-c1ccncc1,-0.6% (inactive)
9,CCn1c(SCC(=O)Nc2ccc(N3CCOCC3)c(Cl)c2)nnc1-c1ccc(N)cc1,3.4% (inactive)
10,CCOc1ccccc1C1CC(=O)NC2=C1C(=O)CCC2 (configuration not stated),16.8% (inactive)
11,O=C(Nc1ccc(N2CCN(C(=O)c3ccccc3)CC2)c(Cl)c1)c1ccco1,-11% (inactive)
12,COC(=O)CSc1nnc(SCc2ccccc2)s1,-19.9% (inactive)
13,Cc1cccc(Nc2nc(N)nc(CN3CCN(c4ccccc4)CC3)n2)c1,-21.7% (inactive)
14,COC(=O)c1cc(N2C(=O)C3C(C2=O)C2(C)C=CC3(C)O2)ccc1Cl (configuration not stated),8% (inactive)
15,Cn1c(N2CCC(C(N)=O)CC2)nc2c1c(=O)n(Cc1ccc(Cl)cc1)c(=O)n2C,16.9% (inactive)
16,CCCCOc1ccc(-c2c(C#N)c(N)nc(SCC(N)=O)c2C#N)cc1,105% (active)
17,COc1ccc2[nH]c(=O)c(CN(Cc3ccco3)C(=O)c3ccccc3)cc2c1,-1.9% (inactive)
18,Cc1ccc2c(COn3nnc4ccc(S(=O)(=O)N(C)C)cc43)cc(=O)oc2c1C,2.9% (inactive)
19,Cc1ccc(OCC(=O)NCCO)cc1C,9.8% (inactive)
20,CCSC(SCC)[C@H](O)[C@@H](O)[C@H](O)[C@H](O)CO,-20.9% (inactive)
21,FC(F)C(F)(F)C(F)(F)C(F)(F)c1cc(-c2ccccc2)n[nH]1,82.9% (active)
22,CCOC(=O)C1=C(C)NC(SCC(=O)Nc2nc(C)cs2)=C(C#N)C1c1cccs1 (configuration not stated),92.7% (active)
23,CN(Cc1ccccc1)C(=O)CCCn1c(=O)[nH]c2cc(Cl)ccc2c1=O,-8.5% (inactive)
24,CN1CCN(C2=Nc3ccccc3Oc3ccc(Cl)cc32)CC1,-3.2% (inactive)
25,C=CCN1C(=Nc2ccccc2)SC/C1=C\C(=O)OC,-1.6% (inactive)
26,Cc1cc(C)c(C#N)c(SCC(=O)CC(=O)OC(C)C)n1,29.7% (inactive)
